Screening data deposited in PubChem by Sanford-Burnham Center for Chemical Genomics.
In the library only some 31% were active in any assay of this set; here they are far more common.
CYP2C9 inh – blocks human cytochrome P450 2C9; CYP2C9 Supersomes, luciferin-H conversion, luminescence; AID 777; P11712; hit rate 20% among 96,000; inhibition, % at 5 µM;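 active = blocking of liver enzyme CYP2C9 beyond about 50% at 5 µM, limit read from the data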
Target sequence (P11712 whole entry, looked up): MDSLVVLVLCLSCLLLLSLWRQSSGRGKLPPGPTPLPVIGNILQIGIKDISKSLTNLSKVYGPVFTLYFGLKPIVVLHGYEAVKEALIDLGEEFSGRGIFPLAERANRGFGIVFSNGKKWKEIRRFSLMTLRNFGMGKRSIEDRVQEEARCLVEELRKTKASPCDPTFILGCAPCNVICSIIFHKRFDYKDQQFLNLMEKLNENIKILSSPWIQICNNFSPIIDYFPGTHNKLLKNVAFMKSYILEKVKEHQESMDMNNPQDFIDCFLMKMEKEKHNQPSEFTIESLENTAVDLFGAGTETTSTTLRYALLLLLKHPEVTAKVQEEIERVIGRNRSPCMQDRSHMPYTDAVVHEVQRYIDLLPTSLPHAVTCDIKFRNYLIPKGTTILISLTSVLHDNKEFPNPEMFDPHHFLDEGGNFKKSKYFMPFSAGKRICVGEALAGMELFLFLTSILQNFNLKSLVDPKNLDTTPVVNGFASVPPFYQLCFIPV
CYP2C19 inh – human CYP2C19 inhibition; P33261; CYP2C19 Supersomes, luciferin-H EGE luminescence, 30 min; inhibition, % at 5 µM; hit rate 21% among 96,000; AID 778;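 active = CYP2C19 inhibition above a set limit at 5 µM in the primary screen, cut at about 50% in these data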
CYP2C19 activ – cytochrome P450 2C19 (human) activation; P33261; recombinant CYP2C19, luciferin-H EGE luminescence; stronger effect = higher value; 0 = fully inhibited enzyme, 1 = untreated enzyme; activation factor at 5 µM; 96,000 tested, under 10 active; AID 1025;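 active = activation factor of at least 2 at 5 µM in the primary screen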
CYP2C9 act – CYP2C9 (human) activation; P11712; recombinant CYP2C9, luciferin-H conversion, luminescence; stronger effect = higher value; factor 1 = untreated enzyme, 0 = blocked; activation factor at 5 µM; hit rate 1.4% among 96,000;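 active = activation factor of 2 or more for CYP2C9 at a 5 µM dose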
Numbers stand for hits.

`Cc1ccc(N(CC(=O)Nc2cc(Cl)ccc2Oc2ccccc2)S(C)(=O)=O)c(C)c1` gave CYP2C9 inh inactive, CYP2C19 inh 60.9, CYP2C19 activ inactive and CYP2C9 act inactive.
O=[N+]([O-])c1cccc(Cl)c1NCCNS(=O)(=O)c1ccccc1 was read as CYP2C9 inh inactive, CYP2C19 inh 60, CYP2C19 activ inactive and CYP2C9 act 2.
`Cc1c(Cc2ccc3c(c2)OCO3)sc(NC(=O)C(C)(C)C)c1C#N` gave CYP2C9 inh inactive, CYP2C19 inh inactive, CYP2C19 activ inactive and CYP2C9 act inactive.
For CCCCC(=O)Nc1ncc(Br)s1 the results were CYP2C9 inh inactive, CYP2C19 inh 76, CYP2C19 activ inactive and CYP2C9 act inactive.
O=S(=O)(CCc1nc2ccccc2s1)c1ccc(Cl)cc1 was read as CYP2C9 inh inactive, CYP2C19 inh inactive, CYP2C19 activ inactive and CYP2C9 act inactive.
`COc1cc(OC)c(S(=O)(=O)N2CCCCC2)cc1S(=O)(=O)N1CCCCC1` gave CYP2C9 inh inactive, CYP2C19 inh 64.0, CYP2C19 activ inactive and CYP2C9 act inactive.
Screening Cc1c(C)n(C(=O)CSc2nccn2C)c2ccccc12 returned CYP2C9 inh inactive, CYP2C19 inh 79, CYP2C19 activ inactive and CYP2C9 act inactive.
`COC(=O)c1cc(Br)c(=O)n(Cc2cccnc2)c1` gave CYP2C9 inh inactive, CYP2C19 inh inactive, CYP2C19 activ inactive and CYP2C9 act inactive.
`Clc1ccc(-c2cn3nc4c(nc3n2)CCCC4)cc1` gave CYP2C9 inh inactive, CYP2C19 inh inactive, CYP2C19 activ inactive and CYP2C9 act inactive.
For Cc1ccc(NC(=O)C(SCC(=O)O)c2ccccc2)cc1C (stereo not drawn) the results were CYP2C9 inh inactive, CYP2C19 inh inactive, CYP2C19 activ inactive and CYP2C9 act inactive.
`C=CCOc1c(Br)cc(CNc2ccc(NC(=O)C(C)C)c(OC)c2)cc1OC` gave CYP2C9 inh inactive, CYP2C19 inh 61, CYP2C19 activ inactive and CYP2C9 act inactive.
For Cc1ccc(-c2ccc(=O)n(CC(=O)N3CCN(c4cc(Cl)ccc4C)CC3)n2)cc1 the results were CYP2C9 inh inactive, CYP2C19 inh inactive, CYP2C19 activ inactive and CYP2C9 act inactive.
`CCOC(=O)Cc1csc(NC(=O)c2ccncc2)n1` gave CYP2C9 inh 56.2, CYP2C19 inh 78.5, CYP2C19 activ inactive and CYP2C9 act inactive.
O=C(O)Cc1ccc(C(=O)c2ccccc2F)s1 was read as CYP2C9 inh inactive, CYP2C19 inh 50, CYP2C19 activ inactive and CYP2C9 act inactive.
O=S(=O)(c1ccccc1C(F)(F)F)N1CCN(S(=O)(=O)c2ccccc2C(F)(F)F)CC1 was read as CYP2C9 inh inactive, CYP2C19 inh inactive, CYP2C19 activ inactive and CYP2C9 act inactive.
For CCCCn1c(SCC(=O)NCc2ccco2)nc2c(sc3ccccc32)c1=O the results were CYP2C9 inh 74, CYP2C19 inh inactive, CYP2C19 activ inactive and CYP2C9 act inactive.
CSc1ccc(N2C(=O)NC3(CCCCC3)C2=O)cc1 was read as CYP2C9 inh inactive, CYP2C19 inh 70.5, CYP2C19 activ inactive and CYP2C9 act inactive.
`CCOC(=O)c1ccccc1NC(=O)CSc1nnc(COc2ccccc2C)n1C` gave CYP2C9 inh inactive, CYP2C19 inh inactive, CYP2C19 activ inactive and CYP2C9 act inactive.
Cc1nc2sc(C(c3cccc(F)c3)N3CCC(O)CC3)c(O)n2n1 (stereo not drawn) was read as CYP2C9 inh inactive, CYP2C19 inh inactive, CYP2C19 activ inactive and CYP2C9 act inactive.
Fc1ccc(NC(=S)N/N=C/c2ccc(F)c(F)c2)c(F)c1 was read as CYP2C9 inh inactive, CYP2C19 inh 54, CYP2C19 activ inactive and CYP2C9 act inactive.
For COCCn1c(SCC(=O)NCC2CCCO2)nc2c(c1=O)SC(C)C2 (stereo not drawn) the results were CYP2C9 inh inactive, CYP2C19 inh inactive, CYP2C19 activ inactive and CYP2C9 act inactive.
`Clc1ccc(CSc2nnc(-c3ccccn3)n2Cc2ccco2)c(Cl)c1` gave CYP2C9 inh inactive, CYP2C19 inh inactive, CYP2C19 activ inactive and CYP2C9 act inactive.
Screening Cc1ccc(S(=O)(=O)N2CCN(C(=O)c3cccc(F)c3)CC2)cc1 returned CYP2C9 inh inactive, CYP2C19 inh inactive, CYP2C19 activ inactive and CYP2C9 act inactive.
Cc1ccc(Cl)cc1NC(=O)Cn1cccc1 was read as CYP2C9 inh inactive, CYP2C19 inh inactive, CYP2C19 activ inactive and CYP2C9 act inactive.
Cc1ccc(Nc2ccc(-n3ccnc3)nn2)cc1C was read as CYP2C9 inh 99, CYP2C19 inh 100, CYP2C19 activ inactive and CYP2C9 act inactive.
CC(NS(=O)(=O)c1ccc(Br)cc1)C(N)=O (stereo not drawn) was read as CYP2C9 inh inactive, CYP2C19 inh inactive, CYP2C19 activ inactive and CYP2C9 act inactive.
Screening Cc1ccc(N2CCN(S(=O)(=O)N(C)C)CC2)c(C)c1 returned CYP2C9 inh 63.5, CYP2C19 inh 86.0, CYP2C19 activ inactive and CYP2C9 act inactive.
Screening Fc1ccc(NC(=S)NCCc2ccccc2)c(F)c1F returned CYP2C9 inh inactive, CYP2C19 inh 82.9, CYP2C19 activ inactive and CYP2C9 act inactive.
For Cc1ccc(S(=O)(=O)N[C@H](C(=O)N2CCC(C(=O)NCC(=O)O)CC2)C(C)C)cc1 the results were CYP2C9 inh inactive, CYP2C19 inh inactive, CYP2C19 activ inactive and CYP2C9 act inactive.
COc1cc(C2CC(=O)NC3=C2C(=O)CC(C)(C)C3)cc(OC)c1O (stereo not drawn) was read as CYP2C9 inh inactive, CYP2C19 inh inactive, CYP2C19 activ inactive and CYP2C9 act inactive.
For C=CCn1c(SCC(=O)NC(C)(C)C)nnc1-c1ccccc1O the results were CYP2C9 inh inactive, CYP2C19 inh inactive, CYP2C19 activ inactive and CYP2C9 act inactive.
O=C(Nc1nnc(-c2ccc3c(c2)CCCC3)o1)c1ccccc1 was read as CYP2C9 inh inactive, CYP2C19 inh inactive, CYP2C19 activ inactive and CYP2C9 act inactive.
For Cc1c(C(=O)OCC2CCCO2)[nH]c2c1C(=O)CC(c1ccc(N(C)C)cc1)C2 (stereo not drawn) the results were CYP2C9 inh 91.8, CYP2C19 inh inactive, CYP2C19 activ inactive and CYP2C9 act inactive.
COc1cc(C)c(Br)cc1S(=O)(=O)NCc1ccccc1 was read as CYP2C9 inh inactive, CYP2C19 inh 65, CYP2C19 activ inactive and CYP2C9 act inactive.
Cc1ccc(S(=O)(=O)/N=C(\CN2CCCCC2)N2CCOCC2)cc1 was read as CYP2C9 inh 52.9, CYP2C19 inh 63.6, CYP2C19 activ inactive and CYP2C9 act inactive.
